SSB-PriA inh: inhibitors of Klebsiella pneumoniae PriA binding to SSB C-terminal tail, primary screen, biochemical, AlphaScreen | PriA–SSB C-terminal tail interaction (Klebsiella pneumoniae) | AlphaScreen SSBct-PriA binding, biotinylated peptide | inhibition, % at 33 µM | actives 0.6% (n = 430,000) | AID 1272365, 2023; in the data active = inhibition mostly above about 37%, no sharp cut-off; inactive = mostly below about 20%
CCHF vOTU inh-1: CCHFV vOTU protease inhibitors, primary screen, biochemical, Pep-AMC substrate, fluorescence. inhibition, % at 11.5 µM. Crimean-Congo hemorrhagic fever virus L polyprotein viral ovarian tumor (vOTU) protease …. AID 651958, 2012. actives 0.55% (n = 370,000)
DUSP3 inh: VHR1 phosphatase inhibitors, primary screen, biochemical, absorbance, uHTS; Dual specificity protein phosphatase 3 (Homo sapiens), P51452; recombinant VHR phosphatase, pNPP absorbance; inhibition, % at 13.3 µM; actives 0.52% (n = 290,000); AID 1654, 2009; in the data active = inhibition above about 50%
Target sequence (P51452 whole entry, looked up): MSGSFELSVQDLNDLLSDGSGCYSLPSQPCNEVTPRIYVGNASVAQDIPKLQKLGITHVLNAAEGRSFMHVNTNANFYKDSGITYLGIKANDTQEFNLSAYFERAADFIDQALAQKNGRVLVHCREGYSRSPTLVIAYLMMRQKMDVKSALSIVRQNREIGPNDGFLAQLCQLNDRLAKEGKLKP
RecA intein inh: Mtb RecA intein splicing inhibitors, primary screen, biochemical, fluorescence, HTS; Protein RecA (Mycobacterium tuberculosis (strain ATCC 25618 / H37Rv)), P9WHJ3; cell-free RecA intein splicing; inhibition, % (concentration not given with the values); actives 0.75% (n = 290,000); in the data active = inhibition above about 30%
SARS 3CLpro inh: SARS-CoV 3CLpro protease inhibitors, primary screen, biochemical, quenched FRET | inhibition, % at 6 µM | recombinant SARS-CoV 3CLpro, quenched FRET peptide cleavage | AID 1706, 2009 | actives 0.14% (n = 290,000); in the data active = inhibition above about 12%
CCHF vOTU inh-2: CCHFV vOTU protease inhibitors, confirmation, biochemical, Pep-AMC substrate, fluorescence; shares compounds with CCHF vOTU inh-1; Recombinant CCHFV vOTU; inhibition, % at 11.5 µM; actives 17% (n = 1,900)
A number is an active result; 0 = inactive; - = no result shown. Shown are actives, neighbours in structure and some others; about 1.7% of the full set was active somewhere. Cut-off read from the data, not from the text of the source, unless noted: active = inhibition above about 30%; inactive = the rest.

SMILES	SSB-PriA inh	CCHF vOTU inh-1	DUSP3 inh	RecA intein inh	SARS 3CLpro inh	CCHF vOTU inh-2
CC1Cc2ccccc2N1CC(=O)NC(=O)NC1CCCCC1 (stereo not drawn)	0	31	0	0	0	0
COc1ccc(S(=O)(=O)N2CCN(C(=O)c3cccs3)CC2)cc1	0	0	0	0	0	-
S=c1[nH]nc(-c2cccnc2)n1/N=C/c1ccc(Br)s1	-	0	0	0	0	-
COc1ccccc1OCC(=O)Nc1cc(C)nn1-c1nc2c(cnn2-c2ccc(F)cc2)c(=O)[nH]1	0	-	-	-	-	-
CCOc1cccc(CNc2ccc(O)cc2)c1OCc1ccc(Cl)cc1Cl	0	49	0	0	0	0
CC(=O)c1cccc(NC(=O)/C(=C/c2ccco2)NC(=O)c2ccco2)c1	0	37	0	0	0	0
Cc1cc(C)n(C(=O)c2scc(-c3ccccc3)c2-n2cccc2)n1	0	-	-	-	-	-
Cc1ccc(NC(=O)C2C3C=CC4(O3)C2C(=O)N(CCCN2CCCCC2)C4C(=O)NC2CCCCC2)cc1Cl (stereo not drawn)	0	0	0	-	0	-
Cc1ccc2nc(C(C)(C)C)c(Cc3ccccc3C(F)(F)F)n2c1	-	30.0	-	-	-	0
Cc1ccc(/C=N/n2c(-c3cccnc3)n[nH]c2=S)s1	-	34	0	0	0	0
C=CC[C@@H](CC(=O)N(CCO)Cc1ccccc1)C(=O)N[C@H](COC(=O)[C@@H](CC=C)Cc1ccc(F)cc1)Cc1c[nH]c2ccccc12	0	0	-	-	-	-
Cc1cccc(Cn2c(C(=O)OC(C)C)cc3c2ccn3C)c1	0	35.0	0	0	0	0
Cn1cccc(C(=O)NCc2cncc(-c3ccsc3)c2)c1=O	0	-	-	-	-	-
CC(C)=C1C2CCC1C(C(=O)Nc1sc(C)c(-c3ccc(C(C)C)cc3)c1C(N)=O)C2C(=O)O (stereo not drawn)	0	0	0	0	0	-
CCOC(=O)c1ccc(S(=O)(=O)NCCn2nc(-c3ccc(Cl)cc3)ccc2=O)cc1	0	-	-	-	-	-
CC(=O)N1CCC(CN2CCOCC2)CC1	0	-	-	-	-	-
Cc1cc(C)nc(N2CCCC(C(=O)Nc3ccc(F)cc3)C2)n1 (stereo not drawn)	0	0	0	0	0	-
Brc1ccc(-c2csc(NN=Cc3ccc4c(c3)OCO4)n2)cc1	0	-	-	-	-	-
Oc1ccc(Br)cc1CNc1cccc2cccnc12	0	0	0	0	0	-
Cc1nc2c([nH]1)C1(CCN(Cc3ccccc3)CC1)C(C#N)=C(N)O2	0	40	0	-	0	0
Cc1ccc(NC2=CC(=NS(=O)(=O)c3cccs3)c3ccccc3C2=O)cc1	0	-	-	-	-	-
Cn1nc([N+](=O)[O-])nc1Sc1nnnn1-c1cccc(C(=O)O)c1	0	0	0	0	0	-
CC1CCCN(CCCNC(=O)c2ccc(NC(=O)C3=CSCCO3)cc2)C1 (stereo not drawn)	0	0	0	0	0	-
CNC(=O)CCCCCNS(=O)(=O)c1ccc(C)cc1	0	31.0	0	0	0	0
COc1ccc(N2CC(C(=O)Nn3cnc4c(cnn4-c4ccc(C)cc4)c3=O)CC2=O)cc1 (stereo not drawn)	0	-	-	-	-	-
SMILES	SSB-PriA inh	CCHF vOTU inh-1	DUSP3 inh	RecA intein inh	SARS 3CLpro inh	CCHF vOTU inh-2
O=C(OCC(=O)N1CCc2ccccc21)c1ccc([N+](=O)[O-])o1	0	40.3	-	-	-	0
CN1C=CC=C/C1=C(\C#N)c1nc2ccccc2[nH]1	0	0	0	0	0	-
O=C1C(Cl)=C(NCCCO)C(=O)c2ccccc21	0	45.2	0	0	0	48.1
COc1ccccc1N1CCN(c2ccc(S(=O)(=O)N3CCN(C)CC3)cn2)CC1	0	33	-	-	-	0
CCOc1ccc(NC(=O)c2ccccc2NS(=O)(=O)c2ccc(F)cc2)c([N+](=O)[O-])c1	0	30.1	0	0	0	0
COCCCn1c(N)c(C(=O)Nc2ccccc2)c2nc3ccccc3nc21	0	0	0	0	0	-
O=C(NCc1cccnc1)N[C@H]1CC(=O)N(c2ccccc2)C1	0	-	-	-	-	-
Cc1cc(/C=C2\C(=O)NC(=O)N(C)C2=O)c(C)n1-c1ccc2c(c1)OCO2	0	34	0	0	0	0
CC1(CC(=O)N/N=C/c2ccc(-c3cccc(C(F)(F)F)c3)o2)OCCO1	-	35	0	0	0	0
COc1ccccc1NCc1ccc(O)c2ncccc12	0	-	-	-	-	-
